According to PubChem BioAssay (Tox21):
Results filed as inconclusive are left out. Active and inactive are the calls of the source. Unless noted, the call rests on the fitted dose curve; in most records, active means well fitted curve in the direction sought with a large enough effect in the repeat runs; inconclusive means weak or mixed curves; inactive means no such curve, though single readings can be large; an effect the other way counts as inactive or inconclusive.

What was measured:
[1] = biological target: Thyrotropin receptor (Homo sapiens) (UniProt P16473); assay: qHTS assay to identify small molecule antagonists of the thyroid stimulating hormone receptor (TSHR) signaling pathway (AID 1259385; calls by dose curve; further: nearly all actives have a fitted effect of over 20% in size)
Chain of Thyrotropin receptor (Homo sapiens) (P16473 whole entry, looked up): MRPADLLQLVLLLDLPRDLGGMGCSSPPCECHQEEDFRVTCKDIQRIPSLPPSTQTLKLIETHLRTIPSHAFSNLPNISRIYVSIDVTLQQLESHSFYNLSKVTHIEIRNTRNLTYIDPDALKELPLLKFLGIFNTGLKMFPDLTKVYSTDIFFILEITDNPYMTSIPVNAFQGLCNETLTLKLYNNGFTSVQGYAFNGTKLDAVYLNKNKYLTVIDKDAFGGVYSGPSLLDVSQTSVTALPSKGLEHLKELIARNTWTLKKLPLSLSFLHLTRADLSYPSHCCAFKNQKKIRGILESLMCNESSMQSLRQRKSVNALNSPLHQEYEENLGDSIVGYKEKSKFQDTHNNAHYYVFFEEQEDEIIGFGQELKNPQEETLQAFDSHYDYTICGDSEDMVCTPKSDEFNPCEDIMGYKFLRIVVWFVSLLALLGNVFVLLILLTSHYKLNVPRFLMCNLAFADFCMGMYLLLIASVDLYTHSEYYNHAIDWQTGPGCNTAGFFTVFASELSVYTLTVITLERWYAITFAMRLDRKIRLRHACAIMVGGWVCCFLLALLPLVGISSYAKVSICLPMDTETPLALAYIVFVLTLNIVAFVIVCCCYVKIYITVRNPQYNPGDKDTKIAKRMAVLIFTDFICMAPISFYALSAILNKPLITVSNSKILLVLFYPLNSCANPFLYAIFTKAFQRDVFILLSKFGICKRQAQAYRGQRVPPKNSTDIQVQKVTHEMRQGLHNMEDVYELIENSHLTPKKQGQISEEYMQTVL
Procedure, shortened: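 TSHR-HEK293 cells were plated and held 18 h at 37C/5% CO2, then given compound plus Ro20-1724 and stimulated with TSH at 1.5 ng/mL final. After 30 min at room temperature, cAMP was detected with cAMP-d2/anti-cAMP-cryptate (1 h) by fluorescence.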

[2] = qHTS assay to identify small molecule agonists of the estrogen receptor alpha (ER-alpha) signaling pathway in the presence of an antagonist - cell viability counter screen (AID 1259386);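 further: series mostly up to about 92 µM; cells exposed to compounds for 22 h at 37 °C before the viability read; nearly all actives have a fitted effect of over 30% in size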
Procedure, shortened: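 In this counter screen, compound effects on VM7Luc4E2 viability were tested in the presence of the antagonist ICI-182,780 at 10.0nM final. Compounds were dosed at 15 concentrations, exposure lasted 22hr, and the CellTiter-Fluor signal was read.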

[3] = biological target: Progesterone receptor (Homo sapiens) (UniProt P06401); assay: qHTS assay to identify small molecule agonists of the progesterone receptor (PR) signaling pathway (AID 1346784; calls by dose curve; further: nearly all actives have a fitted effect of over 30% in size)
Chain of Progesterone receptor (Homo sapiens) (P06401 whole entry, looked up): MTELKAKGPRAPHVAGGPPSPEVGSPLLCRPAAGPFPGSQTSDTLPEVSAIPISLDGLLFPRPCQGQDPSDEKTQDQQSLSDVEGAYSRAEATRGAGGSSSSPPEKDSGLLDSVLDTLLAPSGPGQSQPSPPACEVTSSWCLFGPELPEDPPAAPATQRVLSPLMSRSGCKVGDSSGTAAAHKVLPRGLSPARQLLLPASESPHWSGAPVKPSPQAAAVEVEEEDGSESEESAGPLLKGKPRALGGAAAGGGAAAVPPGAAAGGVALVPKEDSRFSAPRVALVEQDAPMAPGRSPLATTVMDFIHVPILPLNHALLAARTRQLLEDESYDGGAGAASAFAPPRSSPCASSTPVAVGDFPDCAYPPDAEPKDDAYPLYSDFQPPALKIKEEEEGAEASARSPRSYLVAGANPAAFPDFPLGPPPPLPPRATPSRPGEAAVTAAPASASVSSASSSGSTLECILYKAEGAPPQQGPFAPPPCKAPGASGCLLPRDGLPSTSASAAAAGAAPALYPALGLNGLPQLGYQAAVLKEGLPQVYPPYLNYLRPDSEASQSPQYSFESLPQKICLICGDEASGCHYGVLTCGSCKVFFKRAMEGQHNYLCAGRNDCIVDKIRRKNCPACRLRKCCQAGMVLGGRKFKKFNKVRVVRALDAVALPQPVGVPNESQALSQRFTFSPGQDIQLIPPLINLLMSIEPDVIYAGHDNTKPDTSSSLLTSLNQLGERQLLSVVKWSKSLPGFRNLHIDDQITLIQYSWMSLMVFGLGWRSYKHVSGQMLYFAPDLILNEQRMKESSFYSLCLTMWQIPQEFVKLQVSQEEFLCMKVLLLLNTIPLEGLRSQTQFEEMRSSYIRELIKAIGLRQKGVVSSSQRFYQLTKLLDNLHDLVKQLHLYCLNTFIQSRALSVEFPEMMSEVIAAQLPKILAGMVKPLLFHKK
Procedure, shortened: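 Seed PR-UAS-bla HEK 293T cells (2% charcoal-stripped FBS), incubate 6 hr at 37C; add compounds in DMSO, 16 hr at 37C; add LiveBLAzer B/G substrate, 2 hr RT; read fluorescence intensity.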

[4] = qHTS assay to identify small molecule antagonists of the progesterone receptor (PR) signaling pathway - cell viability counter screen (AID 1346798); further: nearly all actives have a fitted effect of over 50% in size; further: potency means the concentration at half of the fitted maximal effect; on activity change, negative = cytotoxicity: series mostly up to about 92 µM
Procedure, shortened: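 Measures cytotoxicity in parallel with the PR antagonist reporter read: HEK293T PR-UAS-bla cells get compound and R5020 for 16 hr, and remaining viable cells are quantified by CellTiter-Glo luminescence.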

[5] = qHTS assay to identify small molecule agonists of the progesterone receptor (PR) signaling pathway - cell viability counter screen (AID 1346799; calls by dose curve; further: nearly all actives have a fitted effect of over 45% in size)
Procedure, shortened: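 Using the same plates as the PR reporter screen, HEK293T PR-UAS-bla cells received compounds for 16 hr at 37C and were then lysed with CellTiter-Glo; luminescence was read 30 min later at room temperature.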

[6] = qHTS assay to identify small molecule antagonists of the TGF-beta/Smad signaling pathway - cell viability counter screen (AID 1346824); further: nearly all actives have a fitted effect of over 50% in size
Procedure, shortened: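 SBE-bla HEK 293T cells were plated overnight at 37 C, then given compounds in DMSO plus TGF-beta1 (added as 0.25 ng/mL solution) for 5 hr. After the bla read, CellTiter-Glo was added to the same wells and luminescence read after 30 min at room temperature.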

[7] = qHTS assay to identify small molecule agonists of the TGF-beta/Smad signaling pathway - cell viability counter screen (AID 1346829); further: top concentration of the series differs between compounds; nearly all actives have a fitted effect of over 45% in size
Procedure, shortened: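 In parallel with the Smad reporter read, viability of HEK 293T cells stably carrying SBE-bla is quantified by ATP luminescence following 5 hr compound treatment.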

[8] = qHTS assay to identify small molecule agonists of the TGF-beta/Smad signaling pathway (AID 1346859; active means well fitted activation curve with a large enough effect in the signal ratio in the repeat runs, not every such curve was filed as active; the % refers to the signal ratio; further: series mostly up to about 77 µM)
Procedure, shortened: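 Beta-lactamase reporter activity downstream of Smad binding elements was measured in stably transfected HEK 293T cells; compounds were incubated for 5 hr, substrate for 2 hr at room temperature.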

[9] = biological target: Thyrotropin-releasing hormone receptor (Homo sapiens) (UniProt P34981); assay: qHTS assay to identify small molecule antagonists of the thyrotropin-releasing hormone receptor (TRHR) signaling pathway (AID 1346877; active means well fitted inhibition curve with a large enough effect in the repeat runs, not every such curve was filed as active; further: series mostly up to about 51 µM)
Chain of Thyrotropin-releasing hormone receptor (Homo sapiens) (P34981 whole entry, looked up): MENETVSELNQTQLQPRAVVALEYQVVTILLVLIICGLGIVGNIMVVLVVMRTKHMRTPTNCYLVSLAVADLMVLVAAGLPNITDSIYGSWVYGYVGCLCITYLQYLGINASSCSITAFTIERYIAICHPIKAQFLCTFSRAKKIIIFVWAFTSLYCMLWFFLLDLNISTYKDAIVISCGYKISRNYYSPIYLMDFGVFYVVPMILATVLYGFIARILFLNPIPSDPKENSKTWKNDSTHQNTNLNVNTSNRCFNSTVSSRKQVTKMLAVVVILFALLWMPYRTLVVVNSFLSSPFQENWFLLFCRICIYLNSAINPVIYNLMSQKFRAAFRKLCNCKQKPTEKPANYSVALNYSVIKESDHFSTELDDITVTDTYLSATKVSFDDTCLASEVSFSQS
Procedure, shortened: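 Kinetic fluorescence (3 min, 1 s resolution) following stimulation with TRH at 1 nM final; HEK293 cells bearing human TRHR; 5 min compound preincubation at RT; concentration-response over 15 points, triplicates.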

[10] = biological target: Thyrotropin-releasing hormone receptor (Homo sapiens) (UniProt P34981); assay: qHTS assay to identify small molecule agonists of the thyrotropin-releasing hormone receptor (TRHR) signaling pathway (AID 1346891; calls by dose curve;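 further: HEK293 cells expressing TRHR with calcium dye readout; series mostly up to about 58 µM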)
Procedure, shortened: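 Overnight-plated (18 h, 37 °C, 5% CO2) TRHR-Hek293 cells; 2 h calcium dye at 37 °C; compound in DMSO; 3-min kinetic fluorescence read.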

[11] = Human pregnane X receptor (PXR) small molecule agonists, qHTS cell viability counter screen (AID 1346977); further: nearly all actives have a fitted effect of over 50% in size
Procedure, shortened: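 After a 5hr pre-incubation, PXR-Luc HepG2 cells received compounds plus positive control in DMSO and were kept 24hr at 37C. Cell viability was quantified by fluorescence from CellTiter-Fluor added for the final hour.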

[12] = Caspase-3/7 induction in HepG2 cells by small molecules, qHTS assay (AID 1346978); further: nearly all actives have a fitted effect of over 15% in size
Procedure, shortened: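 Wild-type HepG2 cells (2,000/well) were settled 5 h at 37 C, 5% CO2, then exposed to compounds in DMSO for 17 h. Caspase-3/7 activity was read by luminescence 30 min after adding Caspase-Glo 3/7 reagent at room temperature.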

[13] = Caspase-3/7 induction in CHO-K1 cells by small molecules, qHTS cell viability counter screen (AID 1346979); further: nearly all actives have a fitted effect of over 35% in size
Procedure, shortened: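 Multiplexed with Caspase-Glo 3/7 in CHO-K1 cells, this counter screen added CellTiter-Fluor after 16hr of compound exposure and recorded fluorescence 1hr later.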

[14] = Caspase-3/7 induction in HepG2 cells by small molecules, qHTS cell viability counter screen (AID 1346981); further: series mostly up to about 92 µM; nearly all actives have a fitted effect of over 30% in size
Procedure, shortened: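 In this quantitative HTS counter screen, compounds delivered in DMSO were left on unmodified HepG2 cells for 16 hr at 37 C. Viability was then determined fluorometrically with CellTiter-Fluor, in parallel with caspase-3/7 induction in the same wells.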

[15] = biological target: Nuclear receptor subfamily 1 group I member 2 (Homo sapiens) (UniProt O75469); assay: Human pregnane X receptor (PXR) small molecule agonists, qHTS assay (AID 1346982); further: nearly all actives have a fitted effect of over 35% in size; further: potency means the concentration at half of the fitted maximal effect
Chain of Nuclear receptor subfamily 1 group I member 2 (Homo sapiens) (O75469 whole entry, looked up): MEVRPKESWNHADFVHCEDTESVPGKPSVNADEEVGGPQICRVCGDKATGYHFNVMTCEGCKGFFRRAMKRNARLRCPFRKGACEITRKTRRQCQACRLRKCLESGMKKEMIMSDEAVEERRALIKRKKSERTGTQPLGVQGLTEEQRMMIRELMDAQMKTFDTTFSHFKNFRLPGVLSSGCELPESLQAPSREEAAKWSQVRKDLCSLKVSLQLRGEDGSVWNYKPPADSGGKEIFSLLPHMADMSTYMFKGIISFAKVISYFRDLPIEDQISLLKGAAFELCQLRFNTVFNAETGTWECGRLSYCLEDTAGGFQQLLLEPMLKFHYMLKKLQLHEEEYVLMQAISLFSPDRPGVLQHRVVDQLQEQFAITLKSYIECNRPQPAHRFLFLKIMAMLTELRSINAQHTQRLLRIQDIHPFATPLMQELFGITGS
Procedure, shortened: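 Reporter HepG2 cells expressing PXR-Luc are cultured in charcoal-stripped FBS (5%), treated with compounds for 24 hr at 37 C, and assayed by ONE-Glo luminescence after 30 min at room temperature.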

[16] = Caspase-3/7 induction in CHO-K1 cells by small molecules, qHTS assay (AID 1346980); further: nearly all actives have a fitted effect of over 15% in size
Procedure, shortened: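 Wild-type cells were seeded at 1,500 per well and settled 5 hr at 37 C, 5% CO2, then exposed to DMSO-dissolved compounds for 17 hr. Caspase-Glo 3/7 reagent was added, and luminescence was read after 30min at room temperature.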

[17] = biological target: Progesterone receptor (Homo sapiens) (UniProt P06401); assay: qHTS assay to identify small molecule antagonists of the progesterone receptor (PR) signaling pathway (AID 1346795; active means well fitted inhibition curve with a large enough effect in the signal ratio in the repeat runs, not every such curve was filed as active; the % refers to the signal ratio)
Procedure, shortened: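 Screening used a GripTite HEK293T line with PR-responsive UAS-beta-lactamase. Cells were challenged with compound in the presence of 1 nM R5020 final for 16 hr at 37C; B/G FRET substrate, 2 hr room temperature, fluorescence.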

[18] = biological target: Nuclear receptor subfamily 1 group I member 2 (Rattus norvegicus) (UniProt Q9R1A7); assay: Rat pregnane X receptor (rPXR) activation by small molecules, qHTS assay (AID 1346983); conditions: rPXR luciferase reporter cells, One-Glo luminescence, 24 h; stronger effect = higher value; further: nearly all actives have a fitted effect of over 20% in size
Chain of Nuclear receptor subfamily 1 group I member 2 (Rattus norvegicus) (Q9R1A7 whole entry, looked up): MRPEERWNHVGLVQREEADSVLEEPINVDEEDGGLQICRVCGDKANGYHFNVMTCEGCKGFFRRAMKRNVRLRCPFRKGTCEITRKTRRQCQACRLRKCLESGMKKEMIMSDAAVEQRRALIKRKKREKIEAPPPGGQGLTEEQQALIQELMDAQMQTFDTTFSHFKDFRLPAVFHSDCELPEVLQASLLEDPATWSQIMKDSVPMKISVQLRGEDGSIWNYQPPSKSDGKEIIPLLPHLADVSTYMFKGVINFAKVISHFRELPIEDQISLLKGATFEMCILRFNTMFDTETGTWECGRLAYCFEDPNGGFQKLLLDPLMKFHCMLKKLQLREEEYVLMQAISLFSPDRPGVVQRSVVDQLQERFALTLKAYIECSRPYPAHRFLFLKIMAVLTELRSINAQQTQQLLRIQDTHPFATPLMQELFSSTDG
Procedure, shortened: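 Cell-based rPXR luciferase reporter assay, 2,000 cells per well, rested 5hr at 37 C before compound addition in DMSO, then 24 hr at 37 C. One-Glo reagent was added and luminescence read after 30 min at room temperature.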

[19] = biological target: Nuclear receptor subfamily 1 group I member 2 (Homo sapiens) (UniProt O75469); assay: CYP3A4 induction through human pregnane X receptor (PXR) by small molecules, qHTS assay (AID 1346984); further: nearly all actives have a fitted effect of over 40% in size
Procedure, shortened: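 Induction measured in HepG2-based DPX-2 cells co-expressing human PXR and a CYP3A4 promoter-driven luciferase. After a 24-hour compound exposure, cells received CYP3A4 luciferin substrate at 3uM final for 3 hours, and light output was then recorded.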

[20] = biological target: Nuclear receptor subfamily 1 group I member 2 (Homo sapiens) (UniProt O75469); assay: Human pregnane X receptor (PXR) activation by small molecules, qHTS assay (AID 1346985); further: nearly all actives have a fitted effect of over 40% in size
Procedure, shortened: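 DPX-2 cells (HepG2 co-transfected with a PXR response element and a CYP3A4-promoter luciferase construct) were seeded at 2,000 per well, rested 5 hr at 37C, then exposed to DMSO-dissolved compounds for 24 hr. Activation was read as luciferase luminescence.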
On the % scale 0 is the no-effect control and ±100 the full control effect.

CCCCCCCCCCCC
active: Potency [4] 68.6 µM
inactive: Potency [1] | Potency [2] | Potency [3] | Potency [5] | Potency [6] | outcome [7] | outcome [8] | outcome [9] | outcome [10] | Potency [11] | Potency [12] | Potency [13] | Potency [14] | Potency [15]

Nc1ccccc1S(=O)(=O)O
inactive: Potency [1] | Potency [2] | Potency [3] | Potency [4] | Potency [5] | Potency [6] | outcome [7] | outcome [8] | Potency [11] | Potency [12] | Potency [13] | outcome [16] | Potency [14] | Potency [15]

CCOC(=O)CC(C)=O
inactive: Potency [1] | Potency [2] | Potency [3] | Potency [5] | Potency [6] | outcome [7] | outcome [8] | Potency [11] | Potency [12] | Potency [13] | outcome [16] | Potency [14]

O=C1CCCN1C1CCCCC1
inactive: Potency [1] | Potency [2] | Potency [3] | Potency [4] | Potency [5] | Potency [6] | outcome [7] | outcome [8] | outcome [9] | Potency [11] | Potency [12] | Potency [13] | Potency [14] | Potency [15]

C=CCS(=O)(=O)O
inactive: Potency [1] | Potency [2] | Potency [3] | Potency [4] | Potency [5] | Potency [6] | outcome [7] | outcome [8] | outcome [9] | outcome [10] | Potency [12] | Potency [13] | outcome [16] | Potency [14]

CCN(Cc1ccncc1)C(=O)C(CO)c1ccccc1 (configuration not stated)
inactive: Potency [1] | Potency [2] | Potency [3] | Potency [4] | Potency [5] | Potency [6] | outcome [7] | outcome [8] | outcome [9] | Potency [11] | Potency [12] | Potency [13] | Potency [14]

N=C(N)c1ccccc1
inactive: Potency [1] | Potency [2] | Potency [17] | Potency [4] | Potency [5] | Potency [6] | outcome [7] | outcome [8] | outcome [9] | outcome [10] | Potency [11] | Potency [12] | Potency [13] | outcome [16] | Potency [14] | Potency [15]

CCCCOCCOCCOCCCC
inactive: Potency [1] | Potency [2] | Potency [3] | Potency [5] | Potency [6] | outcome [7] | outcome [8] | outcome [9] | outcome [10] | Potency [11] | Potency [12] | Potency [13] | outcome [16] | Potency [14] | Potency [15]

CC(C)(C)c1nnc(NS(=O)(=O)c2ccccc2)s1
inactive: Potency [1] | Potency [2] | Potency [17] | Potency [4] | Potency [5] | Potency [6] | outcome [7] | outcome [8] | outcome [9] | outcome [10] | Potency [11] | Potency [12] | Potency [13] | Potency [14]
active: Potency [15] 11.9 µM

CCOc1ccc(C(=O)OCCN(CC)CC)cc1
inactive: Potency [1] | Potency [2] | Potency [3] | Potency [4] | Potency [5] | Potency [6] | outcome [7] | outcome [8] | Potency [11] | Potency [12] | Potency [13] | outcome [16] | Potency [14] | Potency [15] | max activation [18] -2.52% | Potency [19] | Potency [20]

COc1ccccc1OCC(O)CN1CCN(CC(=O)Nc2c(C)cccc2C)CC1 (configuration not stated)
inactive: Potency [1] | Potency [2] | Potency [3] | Potency [4] | Potency [5] | Potency [6] | outcome [8] | outcome [9] | outcome [10] | Potency [11] | Potency [12] | Potency [13] | outcome [16] | Potency [14] | Potency [15]

CCOC(=O)C(=O)OCC
inactive: Potency [1] | Potency [2] | Potency [3] | Potency [5] | Potency [6] | outcome [7] | outcome [8] | Potency [11] | Potency [12] | Potency [13] | outcome [16] | Potency [14] | Potency [15]

NC(=O)c1ccc([N+](=O)[O-])cc1
inactive: Potency [1] | Potency [2] | Potency [3] | Potency [4] | Potency [5] | Potency [6] | outcome [7] | outcome [8] | Potency [11] | Potency [12] | Potency [13] | outcome [16] | Potency [14] | Potency [15]

OC[C@]1(O)OC[C@@H](O)[C@H](O)[C@@H]1O
inactive: Potency [1] | Potency [2] | Potency [3] | Potency [4] | Potency [5] | Potency [6] | outcome [8] | outcome [9] | outcome [10] | Potency [11] | Potency [12] | Potency [13] | outcome [16] | Potency [14] | Potency [15]

O=c1cc(CO)occ1O
inactive: Potency [1] | Potency [2] | Potency [3] | Potency [4] | Potency [5] | Potency [6] | outcome [7] | outcome [8] | outcome [9] | Potency [11] | Potency [12] | Potency [13] | outcome [16] | Potency [14] | Potency [15]

O=c1n(CCO)c(=O)n(CCO)c(=O)n1CCO
inactive: Potency [1] | Potency [2] | Potency [3] | Potency [5] | Potency [6] | outcome [7] | outcome [8] | outcome [9] | outcome [10] | Potency [11] | Potency [12] | Potency [13] | Potency [14] | Potency [15]

N[C@H](C(=O)O)c1ccc(O)cc1
inactive: activity change, negative = inhibition [1] -2.34% [at 19 µM] | activity change, negative = cytotoxicity [2] 3.8% [at 19 µM] | activation [3] -0.625% [at 19 µM] | activity change, negative = cytotoxicity [5] -6.4% [at 19 µM] | viability change, negative = cytotoxic [6] 1.75% [at 15.8 µM] | activity change, negative = cytotoxicity [7] -0.107% [at 15.8 µM] | activation [8] -1.41% [at 15.8 µM] | activity, negative = inhibition [9] 3.01% [at 10.5 µM] | activity change, negative = cytotoxicity [11] 0.445% [at 19 µM] | caspase activation [12] -0.122% [at 19 µM] | Potency [13] | caspase-3/7 activation [16] -0.938% [at 19 µM] | activity change, negative = cytotoxicity [14] 0.561% [at 19 µM] | activation [15] -2.7% [at 19 µM] | Potency [19] | Potency [20]
